Inconclusive results are not listed. Values without a mark were called inactive. Calls come from the whole dose curve; as a rule, active = well fitted inhibition curve with a large enough effect; inconclusive = small, poorly fitted or top-dose-only effect; inactive = flat fitted curve, though single readings scatter.
Each compound was assayed against Calcium and integrin-binding protein 1 (Homo sapiens) (UniProt Q99828) (assay: Primary qHTS for Identification of Calcium Integrin Binding Protein 1 (CIB1) Competitor (AID 1508620;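 note: GST tagged CIB1 binding a fluorescein labelled alphaIIb integrin peptide tracer; top concentration of the series differs between compounds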)). Settings: CIB1-GST / FITC-alphaIIb peptide fluorescence polarization; series mostly up to 114 µM; activity change, negative = inhibition: at the top concentration.
Chain of Calcium and integrin-binding protein 1 (Homo sapiens) (Q99828 whole entry, looked up): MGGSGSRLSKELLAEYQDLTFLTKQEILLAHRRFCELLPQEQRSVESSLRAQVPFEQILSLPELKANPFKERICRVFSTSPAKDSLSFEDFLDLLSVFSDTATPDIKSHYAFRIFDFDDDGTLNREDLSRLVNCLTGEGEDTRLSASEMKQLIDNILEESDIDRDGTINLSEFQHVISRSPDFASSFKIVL
In short: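 CIB1-GST (1 uM final) and compound incubated 15 min at room temperature before adding FITC-alphaIIb peptide tracer (100 nM final). Competition for binding read by fluorescence polarization (ex 480, em 540) after another 15 min at room temperature.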
`Cc1ccnc(CC(=S)N2CCN(c3cccc(C(F)(F)F)c3)CC2)c1` was tested, and the “activity change, negative = inhibition” value was -25.1%.
`O=S(=O)(c1ccc2c(c1)OCCO2)N1CCN(S(=O)(=O)c2ccc(Cl)cc2F)CC1` was tested, and the “activity change, negative = inhibition” value was 1.96%.
In the case of `CCCC1CCN(C(=O)CC(c2ccc3c(c2)OCO3)c2c(O)cc(OC)cc2OC)C1` (stereo not given), the “activity change, negative = inhibition” value is reported as 2.16% [at 228 µM].
In the case of `CCCCC(O)C(=O)Nc1cc(C(F)(F)F)ccc1Cl` (stereo not given), the “activity change, negative = inhibition” value is reported as -1.69%.
In the case of `O=C(Cc1ccc2ccccc2c1)Nc1nnc(-c2ccncc2)s1`, the “activity change, negative = inhibition” value is reported as 5.97%.
In the case of `O=C(Nc1nnc(-c2ccco2)o1)c1ccncc1`, the “activity change, negative = inhibition” value is reported as -0.166%.
With `Cc1ccc(-c2ccnc(N3CCC(C(N)=O)CC3)n2)cc1` the “activity change, negative = inhibition” value was -1.39%.
For `Cc1cc2c(s1)c1cnn(Cc3ccc(C(=O)O)cc3)c(=O)c1n2C`, the “activity change, negative = inhibition” value was -13.3%.
For `S=c1[nH]c2ccccc2n1CCc1ccccc1`, the “activity change, negative = inhibition” value was -8.31%.
In the case of `COc1cccc(C2c3c(ncn(-c4ccccc4Cl)c3=N)Oc3ccc4ccccc4c32)c1` (stereo not given), the “activity change, negative = inhibition” value is reported as 3.56%.
`Cc1cnc(-c2ccccc2C2COC2)nc1NCc1ccc(-n2ccnn2)cc1` was tested, and the “activity change, negative = inhibition” value was 4.33%.
In the case of `c1nc(NCCc2cnc[nH]2)c2cc(-c3ccoc3)ccc2n1`, the “activity change, negative = inhibition” value is reported as 8.29%.
`Cc1cc(NS(=O)(=O)c2ccc(NS(=O)(=O)Cc3ccc(Cl)c(Cl)c3)cc2)no1` was tested, and the “activity change, negative = inhibition” value was -11.3%.
In the case of `CCOc1ccc(CCNC(=O)c2cc3ccccc3o2)cc1OCC`, the “activity change, negative = inhibition” value is reported as 0.317%.
For `COc1ccc(C2Nc3ccccc3C(=O)N2Cc2ccccc2)cc1COc1ccc(NC(=O)c2ccccc2)cc1` (stereo not given), the “activity change, negative = inhibition” value was 12%.
With `COc1ccc(NC(=O)CN2C(=O)N/C(=C\c3cccn3-c3ccc(C(=O)NC#N)cc3)C2=O)cc1` the “activity change, negative = inhibition” value was 0.095%.
For `O=S(=O)(c1ccc2c(c1)OCCO2)N1CCN(S(=O)(=O)c2cccc[n+]2[O-])CC1`, the “activity change, negative = inhibition” value was 4.63%.
With `Cn1ccc2cc(-c3ccc4ncnc(NCc5cccc(F)c5)c4c3)ccc21` the “activity change, negative = inhibition” value was -0.275%.
In the case of `Nc1cccc(CNc2ccc(S(=O)(=O)Nc3nccs3)cc2)c1O`, the “activity change, negative = inhibition” value is reported as -17.1% [at 30.2 µM].
`CC1=C(C(=O)Nc2ccccc2)C(c2ccccc2Cl)N=C(Nc2nc3ccccc3o2)N1` (stereo not given) was tested, and the “activity change, negative = inhibition” value was 6.99%.
In the case of `COc1cc(-c2nc(Nc3ccc(F)c(F)c3)c3ccccc3n2)cc(OC)n1`, the “activity change, negative = inhibition” value is reported as 3.21%.
In the case of `Cc1c(P(=S)(c2ccccc2)c2ccccc2)c2ccccc2n1CCc1ccccc1`, the “activity change, negative = inhibition” value is reported as 2.03%.
With `Nc1ccc(S(=O)(=O)N2CCN(S(=O)(=O)c3ccc4c(c3)OCCO4)CC2)cc1` the “activity change, negative = inhibition” value was 5.39%.
For `CC(C)(C)OC(=O)N1CCN(c2ccc(NCc3cc(-c4ccc(C#N)cc4)co3)cc2)CC1`, the “activity change, negative = inhibition” value was 3.56%.
With `O=C(Nc1ccc(-c2nc3ccccc3[nH]2)cc1)c1ccc(Cl)c(Cl)c1` the “activity change, negative = inhibition” value was 26.5%.
With `Cc1ccc(OC2=NS(=O)(=O)c3ccccc32)cc1` the “activity change, negative = inhibition” value was -2.65%.
For `COc1ccc(COc2ccc(-c3nc4ccccc4[nH]3)cc2)cc1OC`, the “activity change, negative = inhibition” value was 10.8%.
With `O=[S+]([O-])(Nc1nccs1)c1ccc(NCc2ccc(Cl)c(Cl)c2)cc1` the “activity change, negative = inhibition” value was -13.8%.
In the case of `Fc1cc(Nc2nc(-c3ccncc3)nc3ccccc23)ccc1-c1cccc(OC(F)(F)F)c1`, the “activity change, negative = inhibition” value is reported as 6.95%.
With `N#Cc1ccc(NC(=O)Nc2nnc(-c3ccncc3)s2)c(Cl)c1` the “activity change, negative = inhibition” value was 7.97%.
In the case of `NC(=O)c1c(NC(=O)C2CCCO2)sc2c1CCCC2` (stereo not given), the “activity change, negative = inhibition” value is reported as -5.74%.
In the case of `Cc1cc(-c2nnc3n2CCCCC3)c(C)n1-c1ccc(C#N)cc1`, the “activity change, negative = inhibition” value is reported as 5.4%.
In the case of `Oc1cccc2cc(-c3ccncc3)cnc12`, the “activity change, negative = inhibition” value is reported as -6.39%.
`O=C(NCCc1nc2ccccc2[nH]1)C1CCCCC1` was tested, and the “activity change, negative = inhibition” value was 1.31%.
`Cc1ccc(S(=O)(=O)N2CCN(S(=O)(=O)c3ccc4c(c3)OCCO4)CC2)cc1` was tested, and the “activity change, negative = inhibition” value was -4.36%.
With `Nc1ccc2c(=O)n3nc(Nc4ccc5c(c4)CCC5)sc3nc2c1` the “activity change, negative = inhibition” value was -16.4%.
`FC(F)(F)c1cccc(CSc2nc3ncc(Br)cc3[nH]2)c1` was tested, and the “activity change, negative = inhibition” value was 1.98%.
For `Cc1cn([C@H]2C[C@H](N[S+](=O)([O-])Cc3ccc(Cl)cc3)[C@@H](CO)O2)c(=O)[nH]c1=O`, the “activity change, negative = inhibition” value was 6.59%.
In the case of `CCOC(=O)C1CCN(c2ncc(-c3ccc4c(c3)OCCCO4)s2)CC1`, the “activity change, negative = inhibition” value is reported as 2.57%.
In the case of `O=C(Nc1ccc(N2CCOCC2)c(C(F)(F)F)c1)Nc1nnc(-c2ccncc2)s1`, the “activity change, negative = inhibition” value is reported as -0.369%.

From PubChem BioAssay (NCATS)
% is set by controls: 0 for no effect and ±100 for the full control effect.
